Data as given in PubChem BioAssay (NCATS).
Results filed as inconclusive are left out. A call without a number means that no potency is given here. Calls of active or inactive are those of the source. The call rests on the fitted dose curve; in most records, active means well fitted inhibition curve with a large enough effect; inconclusive means small, poorly fitted or top-dose-only effect; inactive means flat fitted curve, though single readings scatter.

Assays:
Assay in all cases: qHTS profiling for inhibitors of Plasmodium falciparum proliferation (AID 504749); further: nearly all actives have a fitted effect of over 60% in size
Details in all cases: P. falciparum in erythrocytes, SYBR Green DNA, 72 h; series mostly up to 28.7 µM
[1] = tested on: CP325
Procedure, shortened: (§1)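 P. falciparum-infected erythrocytes (0.3% parasitemia, 2.5% hematocrit final) were exposed to compounds for 72 h at 37 C in 5% CO2, then lysed with SYBR Green buffer overnight at room temperature; parasite DNA fluorescence was normalized to artemisinin and DMSO controls.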

[2] = tested on: CP329
Procedure, shortened: as §1

[3] = tested on: CP335
Procedure, shortened: as §1

[4] = tested on: DFO2036
Procedure, shortened: as §1

[5] = tested on: DIV14
Procedure, shortened: as §1

[6] = tested on: DIV17
Procedure, shortened: as §1

[7] = tested on: DIV30
Procedure, shortened: as §1

[8] = tested on: Dd2
Procedure, shortened: as §1

[9] = tested on: ECU
Procedure, shortened: as §1

[10] = tested on: FAB9
Procedure, shortened: as §1

[11] = tested on: GB4
Procedure, shortened: as §1

[12] = tested on: HB3
Procedure, shortened: as §1

[13] = tested on: ICS
Procedure, shortened: as §1

[14] = tested on: JCK
Procedure, shortened: as §1

[15] = tested on: N140
Procedure, shortened: as §1

[16] = tested on: P93_24
Procedure, shortened: as §1

[17] = tested on: P94_40
Procedure, shortened: as §1

[18] = tested on: PAD
Procedure, shortened: as §1

[19] = tested on: PC15
Procedure, shortened: as §1

[20] = tested on: PC26
Procedure, shortened: as §1
Potency means the concentration at half of the fitted maximal effect.

Row | SMILES | outcome [1] | outcome [2] | Potency [3] | Potency [4] | Potency [5] | Potency [6] | outcome [7] | Potency [8] | Potency [9] | Potency [10] | Potency [11] | Potency [12] | Potency [13] | Potency [14] | Potency [15] | Potency [16] | Potency [17] | Potency [18] | Potency [19] | Potency [20]
1 | O=C(NCN1CCOCC1)c1cnccn1 | inactive | inactive | inactive | inactive | inactive | inactive | inactive | inactive | inactive | inactive | inactive | inactive | inactive | inactive | inactive | inactive | inactive | inactive | inactive | inactive
2 | CN(C(=O)c1c(O)c2ccccc2n(C)c1=O)c1ccccc1 | inactive | inactive | inactive | inactive | inactive | inactive | inactive | inactive | inactive | inactive | inactive | inactive | inactive | inactive | inactive | inactive | inactive | inactive | inactive | inactive
3 | O=C(O)c1cc(=O)c2ccccc2o1 | inactive | inactive | inactive | inactive | inactive |  | inactive | inactive | inactive | inactive |  | inactive | inactive | inactive | inactive | inactive | inactive | inactive | inactive | inactive
4 | COc1ccc(Cc2cnc(N)nc2N)cc1OC | inactive | inactive | inactive | inactive | inactive | inactive | inactive | inactive | 3.98 µM (active) | 7.94 µM (active) | 2.39 µM (active) |  | inactive | inactive | inactive | inactive | inactive | inactive | inactive | inactive
5 | O=C(O)CCCCC1CCSS1 (stereo not drawn) | inactive | inactive | inactive | inactive |  | inactive | inactive | inactive | inactive | inactive | inactive | inactive | inactive | inactive | inactive | inactive | inactive | inactive | inactive | inactive
6 | COC(=O)c1cccnc1 | inactive | inactive | inactive | inactive | inactive | inactive | inactive | inactive | inactive | inactive | inactive | inactive | inactive | inactive | inactive |  | inactive | inactive | inactive | inactive
7 | O=C1c2ccccc2S(=O)(=O)N1CCCCN1CCN(c2ncccn2)CC1 | inactive | inactive | inactive | inactive | inactive |  | inactive | inactive | inactive | inactive | inactive | inactive | inactive | inactive | inactive | inactive | inactive | inactive | inactive | inactive
8 | FC(F)(F)C(Cl)Br (stereo not drawn) | inactive | inactive | inactive | inactive | inactive |  | inactive | inactive | inactive | inactive | inactive | inactive | inactive | inactive | inactive | inactive | inactive | inactive | inactive | inactive
9 | CC(=O)SC[C@@H](Cc1ccccc1)C(=O)NCC(=O)OCc1ccccc1 | inactive | inactive | inactive | inactive | inactive | inactive | inactive | inactive | inactive | inactive | inactive | inactive |  | inactive | inactive | inactive | inactive | inactive | inactive | inactive
10 | CNc1c2c(nn1C)CCCC2 | inactive | inactive | inactive | inactive |  | inactive | inactive | inactive | inactive | inactive | inactive | inactive | inactive | inactive | inactive | inactive | inactive | inactive | inactive | inactive
11 | O=C(O)c1ccc[n+]([O-])c1 | inactive | inactive | inactive | inactive |  | inactive | inactive | inactive | inactive | inactive | inactive | inactive | inactive | inactive | inactive | inactive | inactive | inactive | inactive | inactive
12 | Nc1ccc(C(=O)Oc2ccccc2)c(O)c1 | inactive | inactive | inactive | inactive |  | inactive | inactive | inactive | inactive | inactive | inactive | inactive | inactive | inactive | inactive | inactive | inactive | inactive | inactive | inactive
13 | CN(C/C=C/C#CC(C)(C)C)Cc1cccc2ccccc12 | inactive | inactive | inactive | inactive | inactive | inactive | inactive | inactive | inactive | inactive | inactive | inactive |  | inactive | inactive | inactive |  | inactive | inactive | inactive
14 | CC(=O)N[C@@H](Cc1ccc(O)cc1)C(=O)O | inactive | inactive | inactive | inactive | inactive | inactive |  | inactive | inactive | inactive | inactive | inactive | inactive | inactive | inactive | inactive | inactive | inactive | inactive | inactive
15 | O=C1CC[C@@H](C(=O)O)N1 | inactive | inactive | inactive | inactive | inactive |  | inactive | inactive | inactive | inactive |  | inactive |  | inactive | inactive |  | inactive | inactive | inactive | inactive
16 | Cc1ccc(S(=O)(=O)NC(=O)NC2CCCCC2)cc1 | inactive | inactive | inactive | inactive | inactive | inactive | inactive |  | inactive | inactive | inactive | inactive | inactive | inactive | inactive | inactive | inactive | inactive | inactive | inactive
17 | COc1ccccc1Oc1c(NS(=O)(=O)c2ccc(C(C)(C)C)cc2)nc(-c2ncccn2)nc1OCCO | inactive | inactive | inactive | inactive | inactive | inactive | inactive | inactive | inactive | inactive | inactive | inactive |  | inactive | inactive | inactive | inactive | inactive | inactive | inactive
18 | COc1cc(C(=O)NCCCCCC(=O)O)cc(OC)c1OC | inactive | inactive | inactive | inactive | inactive | inactive | inactive | inactive | inactive | inactive | inactive | inactive | inactive |  | inactive | inactive | inactive | inactive | inactive | inactive
19 | CC(C)CCCC(C)CCCC(C)CCCCC(C)CCCC(C)CCCC(C)C (stereo not drawn) | inactive | inactive | inactive | inactive | inactive | inactive | inactive | inactive | inactive | inactive | inactive | inactive | inactive | inactive | inactive | inactive |  | inactive | inactive | inactive
